p47phox inh: inhibitors of human p47phox binding; P14598; p47phox/p22phox peptide binding, fluorescence polarization, 2 h; inhibition, % at 24.7 µM; hit rate 0.53% among 220,000; AID 1274;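 active = inhibition above about 30%, limit read from the data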;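 note: 0% = p47phox with labelled peptide and 100% = labelled peptide alone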
Target sequence (P14598 whole entry, looked up): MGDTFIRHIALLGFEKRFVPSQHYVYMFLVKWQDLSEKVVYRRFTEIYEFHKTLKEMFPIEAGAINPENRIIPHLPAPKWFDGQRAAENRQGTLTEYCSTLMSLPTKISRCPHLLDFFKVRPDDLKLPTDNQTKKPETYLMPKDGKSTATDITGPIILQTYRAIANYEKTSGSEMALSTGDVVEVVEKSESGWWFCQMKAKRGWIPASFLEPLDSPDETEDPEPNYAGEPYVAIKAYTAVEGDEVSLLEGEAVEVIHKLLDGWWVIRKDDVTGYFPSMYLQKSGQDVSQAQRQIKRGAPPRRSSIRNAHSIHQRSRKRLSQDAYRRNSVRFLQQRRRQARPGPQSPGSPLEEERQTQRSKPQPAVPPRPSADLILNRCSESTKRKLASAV
Mcl1 Noxa PPI: disrupts binding of human Mcl-1 to Noxa peptide; Q07820; TR-FRET Mcl-1/Noxa peptide binding, 2 h; inhibition, % at 21.7 µM; hit rate 1.5% among 220,000; AID 1022;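 active = compounds that cut the protein-peptide binding signal by more than 50% relative to plate controls in a single-dose test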;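 note: His-tagged Mcl-1 with rhodamine Noxa BH3 peptide and terbium anti-His antibody; 0% = Mcl-1 plus Noxa peptide wells and 100% = peptide-only wells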
Mcl1-Bid inh: disrupts binding of human Mcl-1 to Bid peptide | Q07820 | TR-FRET Mcl-1/Bid-Dy647 peptide binding, 1536-well | inhibition, % at 21.7 µM | hit rate 0.97% among 220,000 | AID 1021;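 active = compounds that cut the binding signal by more than half at the single screening dose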;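 note: His-tagged Mcl-1 with europium anti-His antibody binding Bid BH3 peptide; 0% = Mcl-1 plus peptide wells and 100% = peptide-only wells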
14-3-3 Bad inh: disrupts binding of bovine 14-3-3 zeta to phospho-Bad peptide; P63103; inhibition, % at 21.7 µM; hit rate 0.71% among 220,000; AID 781; TR-FRET 14-3-3zeta/Dy647-pBad peptide displacement, 1 h;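 active = inhibition above about 70%, limit read from the data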;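 note: 0% = full 14-3-3 plus peptide FRET controls and 100% = background without 14-3-3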
Bim-Mcl-1: inhibitors of Bim-Mcl-1 interaction, human. Bead-based flow cytometry, Bim peptide-Mcl-1 binding. AID 1009. hit rate 0.1% among 190,000. Q07820. inhibition, % at 10 µM; in the data active = inhibition above about 40%;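 note: 0% = no compound tracer wells and 100% = peptide blocker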
* = called active by the depositor; [ ] = dose if it differs, or a comment. Rows were chosen to be rich in hits. Some 3.1% of all compounds tested hit in one or more screens of this group.

What do the screens show for `Cc1ccc(NP(=O)(c2ccccc2)c2nc3ccccc3s2)cc1` (stereo unspecified)?
p47phox inh: 3; Mcl1 Noxa PPI: 6; Mcl1-Bid inh: -19; 14-3-3 Bad inh: -8; Bim-Mcl-1: -2

Results for CN1C(=O)NC(=O)/C(=C/c2ccc([N+](=O)[O-])s2)C1=O ?
p47phox inh: -14; Mcl1 Noxa PPI: 53*; Mcl1-Bid inh: -51; 14-3-3 Bad inh: 6

What do the screens show for `CCCCCc1nc2c(c(=O)c3ccccc3n2C)c(=O)n1C1CCCCCC1`?
p47phox inh: 17; Mcl1 Noxa PPI: 25; Mcl1-Bid inh: 54*; 14-3-3 Bad inh: 24; Bim-Mcl-1: -4

Results for CC1CCSP(=O)(Oc2ccccc2)O1 (stereo unspecified) ?
p47phox inh: 6; Mcl1 Noxa PPI: -4; Mcl1-Bid inh: -18; 14-3-3 Bad inh: -1

What do the screens show for `CCCCC(C)C(OC(=O)CC(CC(=O)O)C(=O)O)C(CC(C)CC(O)CCCCC(O)CC(O)C(C)N)OC(=O)CC(CC(=O)O)C(=O)O` (stereo unspecified)?
p47phox inh: -3; Mcl1 Noxa PPI: 10; Mcl1-Bid inh: -15; 14-3-3 Bad inh: -9; Bim-Mcl-1: -1

What do the screens show for `CC(C)CN1CCN(Cc2ccc(C(F)(F)F)cc2)CC1CCO` (stereo unspecified)?
p47phox inh: 5; Mcl1 Noxa PPI: -42; Mcl1-Bid inh: -20; 14-3-3 Bad inh: -7

What do the screens show for `CCOc1ccccc1N1C(=O)NC(=O)/C(=C/c2ccc3c4c(cccc24)CC3)C1=O`?
p47phox inh: -13; Mcl1 Noxa PPI: 49; Mcl1-Bid inh: 31; 14-3-3 Bad inh: 16; Bim-Mcl-1: 0

What do the screens show for `CCc1n[nH]c(CCN)n1`?
p47phox inh: 13; Mcl1 Noxa PPI: 9; Mcl1-Bid inh: 9; 14-3-3 Bad inh: -8

Results for Brc1ccccc1 ?
p47phox inh: -7; Mcl1 Noxa PPI: -15; Mcl1-Bid inh: 83*; 14-3-3 Bad inh: 0

Results for CCCCN1C(=O)/C(=C/C=C/c2ccco2)C(=O)NC1=S ?
p47phox inh: -199; Mcl1 Noxa PPI: 96*; Mcl1-Bid inh: 76*; 14-3-3 Bad inh: 58; Bim-Mcl-1: -1

What do the screens show for `CCN1CCN(Cc2nnnn2C(C)(C)C)CC1`?
p47phox inh: -1; Mcl1 Noxa PPI: 22; Mcl1-Bid inh: -4; 14-3-3 Bad inh: 75*; Bim-Mcl-1: 3

How did COc1cccc(N2C(=O)NC(=O)/C(=C/c3ccc4c5c(cccc35)CC4)C2=O)c1 do in these assays?
p47phox inh: -20; Mcl1 Noxa PPI: 52*; Mcl1-Bid inh: 9; 14-3-3 Bad inh: 29; Bim-Mcl-1: -6

How did CN(C)CP(=O)(O)CN(C)C=O do in these assays?
p47phox inh: -3; Mcl1 Noxa PPI: -20; Mcl1-Bid inh: -40; 14-3-3 Bad inh: 91*; Bim-Mcl-1: 2

Results for O=C1NC(=O)C(CCc2ccncc2)(C2CCCCC2)C(=O)N1 ?
p47phox inh: 5; Mcl1 Noxa PPI: -2; Mcl1-Bid inh: -7; 14-3-3 Bad inh: -4; Bim-Mcl-1: -1

Results for CN1CCc2c(C#N)c(Cl)nc(Cl)c2C1 ?
p47phox inh: -6; Mcl1 Noxa PPI: 22; Mcl1-Bid inh: 3; 14-3-3 Bad inh: 2; Bim-Mcl-1: -2

What do the screens show for `CCC(CC)N1CCN(C(=O)Cc2ccccc2)CC1`?
p47phox inh: 4; Mcl1 Noxa PPI: 28; Mcl1-Bid inh: 39; 14-3-3 Bad inh: 71*; Bim-Mcl-1: -11

How did CN1CC[C@]2(c3cccc(O)c3)Cc3nc4ccccc4cc3C[C@H]2C1 do in these assays?
p47phox inh: -6; Mcl1 Noxa PPI: 15; Mcl1-Bid inh: 19; 14-3-3 Bad inh: 10; Bim-Mcl-1: 0

Results for CCN1CCN(Cc2ccc(C)cc2C)CC1 ?
p47phox inh: 3; Mcl1 Noxa PPI: 20; Mcl1-Bid inh: 42; 14-3-3 Bad inh: 77*; Bim-Mcl-1: 0

Results for CCC(C)N1C(=O)/C(=C/c2ccc3c(c2)CCN3CCCCl)C(=O)NC1=S (stereo unspecified) ?
p47phox inh: 38*; Mcl1 Noxa PPI: 101*; Mcl1-Bid inh: 39; 14-3-3 Bad inh: -4; Bim-Mcl-1: -4

Results for CCOC(=O)c1c(/N=C/C2C(=O)NC(=S)NC2=O)sc2c1CCC2 ?
p47phox inh: -87; Mcl1 Noxa PPI: -21; Mcl1-Bid inh: 35; 14-3-3 Bad inh: 78*; Bim-Mcl-1: 0

How did CCN(CC)c1ccc(/C=C2\C(=O)NC(=O)N(Cc3ccco3)C2=O)cc1 do in these assays?
p47phox inh: 126*; Mcl1 Noxa PPI: 19; Mcl1-Bid inh: -58; 14-3-3 Bad inh: -18; Bim-Mcl-1: 0

Screening data: PubChem BioAssay, several laboratories
